# From PubChem BioAssay
# DRD3 agonist = qHTS of D3 Dopamine Receptor Agonist: qHTS. D(3) dopamine receptor (Homo sapiens), P35462. D3R DiscoveRx beta-arrestin cells, luminescence, 90 min. max activation, %. hit rate 0.58% among 410,000. AID 652048, 2013; in the data active = max activation above about 30%; note: 0% is about no effect
# Target sequence (P35462 whole entry, looked up): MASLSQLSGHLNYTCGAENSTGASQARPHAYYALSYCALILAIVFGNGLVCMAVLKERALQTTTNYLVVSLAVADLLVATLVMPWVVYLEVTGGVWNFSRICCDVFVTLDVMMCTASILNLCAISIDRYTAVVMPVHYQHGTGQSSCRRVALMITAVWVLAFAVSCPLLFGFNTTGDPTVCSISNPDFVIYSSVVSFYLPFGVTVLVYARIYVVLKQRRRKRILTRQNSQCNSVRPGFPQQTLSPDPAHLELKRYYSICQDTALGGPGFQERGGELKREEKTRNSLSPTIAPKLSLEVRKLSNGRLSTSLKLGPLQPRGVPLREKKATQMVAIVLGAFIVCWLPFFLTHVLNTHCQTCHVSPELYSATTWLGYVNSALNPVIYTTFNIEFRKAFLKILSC
#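 Agonist mode: compounds and dopamine controls were applied to plated cells for 90 min at 37 degrees C after an overnight attachment at 1500 cells/well. Luminescent read-out followed 30 - 60 minutes at room temperature with DiscoveRx detection reagent.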
# IL1B secr inh = qHTS for Inhibitors of Inflammasome Signaling: IL-1-beta AlphaLISA Primary Screen | activity change, % at 57.5 µM | AID 743279, 2014 | hit rate 4.7% among 360,000 | THP-1 LPS/ATP IL-1B secretion, AlphaLISA, 16 h; stronger effect = lower value; in the data active = activity change below about -50%; inconclusive = mostly about -30% to -49%; note: % is set by controls: 0 for no effect and ±100 for the full control effect
#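 THP-1 cells pretreated 1 hr with compounds (up to 57.5 uM final), then stimulated with LPS (250 ng/mL final) plus ATP (1.25 mM final); secreted IL-1B measured by AlphaLISA after 16 hr, decreased signal indicating inhibition.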
# DT40 TDP1 no CPT = qHTS for Inhibitors of human tyrosyl-DNA phosphodiesterase 1 (TDP1): qHTS in cells in absence of CPT. DT40 Tdp1-/- hTDP1 cells, no CPT, ATP luminescence, 48 h. Potency, µM (top dose mostly 46.2 µM), for the others: top-dose activity change, negative = growth inhibition, hits mostly inhibitors. hit rate 15% among 420,000. AID 686978, 2013; note: potency is the fitted concentration of half-maximal effect; % is set by controls: 0 for no effect and ±100 for the full control effect; nearly all actives have a fitted effect of over 55% in size
#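 Growth of hTDP1-complemented DT40 Tdp1-knockout cells is measured by ATP luminescence after at least 48 hr compound exposure at 37 °C, with DMSO substituting for the 20 nM CPT used in the parallel screen.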
# D3 antag = qHTS of D3 Dopamine Receptor Antagonist: qHTS | D3R cells, DiscoveRx beta-arrestin luminescence, antagonist mode; stronger effect = lower value | hit rate 2.5% among 360,000 | max response, negative = inhibition, % | D(3) dopamine receptor (Homo sapiens), P35462; in the data active = max response below about -50%; inconclusive = no clear call, values can overlap the other calls; note: % is set by controls: 0 for no effect and ±100 for the full control effect
#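 Cells expressing the human receptor were seeded at 1500 cells/well, incubated overnight at 37 degrees C in 5% CO2, then exposed to library compounds with dopamine controls for 90 minutes at 37 degrees C before luminescent detection.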
# TDP1 cell CPT = qHTS for Inhibitors of human tyrosyl-DNA phosphodiesterase 1 (TDP1): qHTS in cells in presence of CPT | chicken DT40 Tdp1-/-;hTDP1 cells + 20 nM CPT, ATP luminescence, 48 h | Potency, µM (series often up to 46.2 µM), for the others: top-dose activity change, negative = growth inhibition, most hits filed as inhibitors | hit rate 12% among 420,000; note: potency is the fitted concentration of half-maximal effect; % is set by controls: 0 for no effect and ±100 for the full control effect; nearly all actives have a fitted effect of over 55% in size
#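 Chicken DT40 Tdp1-/- cells complemented with human TDP1, 400 cells/well, exposed to compounds plus 20 nM camptothecin for at least 48 h at 37 C; viability read as ATP content by CellTiter-Glo luminescence.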
# ClpP mod = qHTS Assay for Activators of ClpP | hit rate 1.9% among 340,000 | purified B. subtilis ClpP, FRET peptide cleavage, 20 min | AID 651965, 2013 | ATP-dependent Clp protease proteolytic subunit (Bacillus subtilis (strain 168)), P80244 | Potency, µM (doses to about 57.5 µM), for inactives: at the top dose activity change, negative = active; active = well fitted falling curve with a large enough effect; inconclusive = small, poorly fitted or top-dose-only effect; inactive = no such curve, though single readings can be large or run the other way; note: potency is the fitted concentration of half-maximal effect; the source files actives as falling curves though it sought activators and does not explain the sign; nearly all actives have a fitted effect of over 65% in size
# Target sequence (P80244 whole entry, looked up): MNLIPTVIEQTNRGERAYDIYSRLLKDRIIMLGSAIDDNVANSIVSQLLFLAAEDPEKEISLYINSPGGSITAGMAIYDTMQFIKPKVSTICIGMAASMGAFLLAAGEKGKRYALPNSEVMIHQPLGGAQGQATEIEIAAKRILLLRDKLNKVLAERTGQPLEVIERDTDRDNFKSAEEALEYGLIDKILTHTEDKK
#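 ClpP 10 microg/mL final, pH 8 Tris/KCl buffer with BSA, glycerol, Tween-20; compound pinned in; FRET-FV substrate; RT 20 min; Ex320/Em430; ΔFRET vs ADEP 5.8 microM, DMSO, no enzyme.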
# Starred values were filed as active, the others as inactive; u = inconclusive; x = not tested or not shown. The list is not random: actives were taken first. Their share in the collection is about 21%. Unless noted, calls come from the whole dose curve; as a rule, active = well fitted inhibition curve with a large enough effect; inconclusive = small, poorly fitted or top-dose-only effect; inactive = flat fitted curve, though single readings scatter.
SMILES,DRD3 agonist,IL1B secr inh,DT40 TDP1 no CPT,D3 antag,TDP1 cell CPT,ClpP mod
CC(NC(=O)C(C)N1CCN(Cc2ccccc2)CC1)c1ccc(F)cc1 (stereo not drawn),-6,-6,-15%,6,1%,x
COc1ccc(NC(=O)CN(C)C(=O)c2ccc(C)c(S(=O)(=O)N3CCCCC3)c2)cc1,2,2,u,20,-13%,0%
COc1ccccc1NS(=O)(=O)c1ccc(-c2cc(C)no2)s1,51*,56,7.3µM*,-1,7.3µM*,-2%
CC(CNC(=O)c1ccc(C#N)cc1)NC(=O)c1ccc(C#N)cc1 (stereo not drawn),-14,-17,-5%,-23,-3%,-2%
Cc1ccc(C)c(NC(=O)CN2C(=O)NC(C)(c3ccc4c(c3)OCCO4)C2=O)c1 (stereo not drawn),0,2,-16%,-19,-29%,1%
Cc1ccc(OCC(=O)Nc2ccccc2-c2ccccc2NC(=O)COc2ccc(C)cc2)cc1,-2,9,21µM*,2,u,-2%
CC(C)(C)OC(=O)N1CCC(c2c(C(=O)NC3CCCCC3)cnn2-c2ccc(F)cc2F)CC1,4,x,u,x,21µM*,2%
O=C(NC1CCCC1)C(c1ccc(F)cc1)N(Cc1ccccc1Cl)C(=O)CCl (stereo not drawn),0,-91*,3.3µM*,-11,5.8µM*,-2%
COc1ccc(CN2CCn3ncc(C(=O)Nc4cc(C)cc(C)c4)c3C2=O)cc1,10,-4,u,14,5.8µM*,u
C=C1CCN([C@H](C(=O)NCc2ccco2)C(C)C)S(=O)(=O)c2ccccc21,7,-3,-18%,-18,-16%,0%
COc1cc(OC)cc(-c2c(C#Cc3ccsc3)c3cc(-c4ccc(N(C)C)nc4)ccc3n2C)c1,-3,14,21µM*,10,u,4%
CCc1ccccc1Nc1nn2c(=O)c3ccc(C(=O)NCc4ccccc4Cl)cc3nc2s1,-5,x,9.2µM*,x,u,u
O=C(c1cc(C2CC2)on1)N1CCCC(N2CCN(c3cccc(C(F)(F)F)c3)CC2)C1 (stereo not drawn),6,-58*,u,16,u,x
Cc1cc(CSc2ccc(Cl)cc2)ccc1N,13,u,-14%,0,2%,x
CCNC1CCC(Nc2ccnc3cc(Cl)ccc23)CC1 (stereo not drawn),-2,-98*,9.2µM*,2,18µM*,x
O=C(c1ccncc1)N1N=C(C2CCCCC2)CC1(O)C(F)(F)F (stereo not drawn),-1,41,4.6µM*,3,2.9µM*,x
CC1CN(c2ccc(Cl)cc2[N+](=O)[O-])CCN1S(C)(=O)=O (stereo not drawn),-8,-7,u,-19,-21%,x
COc1ccccc1C(=O)COC(=O)COc1cccc2c1OC(C)(C)C2,-19,-16,-4%,-66*,-11%,-1%
CCCC(=O)Nc1cc(C)c(O)c(-c2nc3ncccc3o2)c1,1,x,-19%,x,-9%,0%
Cc1cccc(NC(=O)c2ccccc2OCC(=O)c2ccccc2)c1,4,u,16µM*,20,u,-17%
COc1ccccc1N1CCN(C(=O)C(Sc2ccccc2)c2ccccc2)CC1 (stereo not drawn),0,u,u,15,18µM*,0%
CCCCCN(C(=O)CCC(=O)OCc1ccc(Cl)cc1Cl)c1c(N)n(CCCC)c(=O)[nH]c1=O,-11,-66*,u,-13,u,x
O=C(CNC(c1ccccc1)c1ccccc1)Nc1ccccc1-c1ccccc1,0,16,18µM*,8,u,-1%
Cc1ccc(NC(=O)CNCc2ccccc2Cl)cc1S(=O)(=O)N(C)C,-13,24,-24%,-24,-16%,0%
CC1CCN(c2nc3c(c(=O)n(C)c(=O)n3C)n2CCSc2nc3ccccc3s2)CC1,7,17,21µM*,27,10µM*,0%
SMILES,DRD3 agonist,IL1B secr inh,DT40 TDP1 no CPT,D3 antag,TDP1 cell CPT,ClpP mod
CCCCCCc1cc2cc(C(=O)OCC)c(=O)oc2cc1O,4,1,-20%,5,-21%,-23%
O=[N+]([O-])c1ccccc1S(=O)(=O)Nc1cccc(S(=O)(=O)N2CCCC2)c1,-8,44,-3%,0,-5%,1%
O=C(c1ccc(Br)s1)N1CCN(Cc2ccc3c(c2)OCO3)CC1,-57,-24,u,-95*,-17%,-2%
O=C(CN1C(=O)S/C(=C/c2ccc(N3CCOCC3)cc2)C1=O)N1CCOCC1,5,6,-12%,-8,-19%,0%
CC1CN(C(=O)COC(=O)/C=C/c2ccccc2)CC(C)O1 (stereo not drawn),-6,-5,u,-26,-12%,-2%
Cc1ccc(S(=O)(=O)N2CCCCC2)cc1C(=O)N(C)CCOc1ccccc1,0,1,-13%,-9,-25%,1%
CCc1nc2ccc(C(=O)Nc3cc(-c4ccccc4)ccc3OC)cn2c1N(CC)CCN(C)C,-6,-14,18µM*,u,16µM*,-1%
COc1ccc(N2CCN(c3nc(NCCc4ccc(OC)c(OC)c4)nc(OC)n3)CC2)cc1,38*,u,4.6µM*,58,6.5µM*,-2%
c1ccc(C2=NN(c3ccccc3)CC2)cc1,-2,32,4%,-6,-10%,4%
O=C(NCCOc1ccccc1)c1ccccc1Cl,-20,-22,2%,-15,7%,-4%
Cc1ccccc1C(=O)Nc1ccc2nc3n(c(=O)c2c1)CCCC3,-2,u,-18%,-7,-14%,-1%
Cc1ccc(S(=O)(=O)N2CCCCC2CCNC(=O)C(=O)NCc2ccco2)cc1 (stereo not drawn),-18,-17,7.3µM*,-23,13µM*,x
COc1cccc(C(c2nnnn2-c2c(C)cccc2C)N2CCN(C/C=C/c3ccccc3)CC2)c1OC (stereo not drawn),-24,0,u,-121*,u,0%
O=C(CNC(=O)c1ccc(Br)o1)Nc1cccc(-c2cnc3ccccc3n2)c1,-3,90,7.3µM*,-20,u,-7%
Cc1cccc(C)c1NC(=O)CNC(=O)c1ccc2c(c1)NC(=O)CS2,4,15,6%,-7,8%,1%
